Where a name gives a salt, the structure may show the parent alone.
The molecules below were run on MOLM14 (assay: cell viability relative to vehicle control; higher = less cytotoxic). Conditions: 10 µM; SRSF2 genotype: SRSF2 wt/wt.
In short: (§1)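 Each screen used CRISPR-edited mutant and wild-type clones from four leukaemia lines. Compounds were acoustically dispensed at a single 10 µM dose, and CellTiter-Glo luminescence was read after 48 h with the supernatant first removed. Viability was analysed in Genedata Screener and given as percent of the on-plate vehicle control.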
Molecule `COC(=O)/C=C/C(=O)OC` [Dimethyl Fumarate] has a cell viability of 99.5%.
Work on `CCc1ccc(-c2nc(CSCC(=O)NCCc3ccccc3)c(C)o2)cc1` yielded a cell viability of 96.8%.
Molecule `CCCSc1nc(N[C@@H]2C[C@H]2c2ccc(F)c(F)c2)c2nnn([C@@H]3C[C@H](OCCO)[C@@H](O)[C@H]3O)c2n1` [Ticagrelor] has a cell viability of 85.9%.
`O=C(O)C(=O)O` [Oxalic acid] showed a cell viability of 94.3%.
Work on `CN1C(C(=O)Nc2ccccn2)=C(O)c2sccc2S1(=O)=O` [Tenoxicam(Mobiflex)] yielded a cell viability of 106%.
Work on `O=C(CCNC(=O)c1ccc(OC(F)(F)F)cc1)N[C@@H]1CCCc2ccccc21` yielded a cell viability of 94.6%.
`NC1(C(=O)N[C@@H](CCO)c2ccc(Cl)cc2)CCN(c2ncnc3[nH]ccc23)CC1` was tested, and the cell viability was 33.3%.
`COc1ccc(Oc2cc(C)c(-c3csc(NC(=O)c4ccncc4)n3)c(C)c2)cc1` showed a cell viability of 25.9%.

What follows are molecules tested on OCI-AML2 in the same assay as above. Conditions: 10 µM; SRSF2 genotype: P95H/wt.
In short: as §1
With `COc1ccc2cc3[n+](cc2c1OC)CCc1cc2c(cc1-3)OCO2` [Berberine Sulfate] the cell viability was 49.8%.
For `CO/N=C(\C(=O)N[C@@H]1C(=O)N2C(C(=O)[O-])=C(C[n+]3ccn4ncccc43)CS[C@H]12)c1nsc(N)n1` [Cefozopran hydrochloride], the cell viability was 95.2%.
`O=C1NC(=O)/C(=C/c2cccc(C(F)(F)F)c2)S1` gave a cell viability of 111%.
Molecule `CC(C)NCC(O)c1ccc(O)c(O)c1` (stereo not drawn) [Isoprenaline hydrochloride] has a cell viability of 104%.
With `CC(C)C(C)C(O)C(O)C(C)C1CCC2C3COC(=O)C4CC(O)C(O)CC4(C)C3CCC12C` (stereo not drawn) [Brassinolide] the cell viability was 120%.
Work on `O=c1c(-c2ccc(O)cc2)coc2cc(O[C@@H]3O[C@H](CO)[C@@H](O)[C@H](O)[C@H]3O)cc(O)c12` [Genistin (Genistoside)] yielded a cell viability of 92.1%.
With `C[C@H]1[C@@H](O)O[C@@H]2O[C@@]3(C)CC[C@H]4[C@H](C)CC[C@@H]1[C@@]24OO3` [Dihydroartemisinin (DHA)] the cell viability was 0.58%.
For `Nc1ncnc2c1ncn2C(C=O)OC(C=O)CO` (stereo not drawn) [Adenosine Dialdehyde (ADOX)], the cell viability was 40.4%.
In the case of `COc1nc2ccc(Br)cc2cc1[C@@H](c1ccccc1)[C@@](O)(CCN(C)C)c1cccc2ccccc12` [Bedaquiline], the cell viability was 38.5%.
With `CO[C@@H]1[C@@H](OC)[C@H](C)[C@@](O)(CC(=O)O)O[C@H]1[C@H](C)[C@H]1O[C@@]2(CC[C@@](C)([C@H]3CC[C@@](C)([C@@H]4O[C@@H]([C@H]5O[C@](C)(O)[C@H](C)C[C@@H]5C)C[C@@H]4O[C@@H]4C[C@H](OC)[C@@H](OC)[C@H](C)O4)O3)O2)C[C@H](O)[C@H]1C` [Maduramycin Ammonium] the cell viability was 1.54%.
For `CCn1c(=O)c(-c2ccc(-c3cncs3)cc2Cl)cc2cnc(Nc3ccc(N4CCN(C)CC4)cc3)nc21`, the cell viability was 71%.
`O=P(O)(O)Oc1cccc2ccccc12` [1-Naphthyl phosphate potassium salt] showed a cell viability of 83.9%.
Work on `O=c1c(O)c(-c2ccc(O)cc2)oc2cc(O)cc(O)c12` [Kaempferol] yielded a cell viability of 81.7%.
`CCC(=O)O[C@]1(C(=O)SCF)[C@H](C)C[C@H]2[C@@H]3C[C@H](F)C4=CC(=O)C=C[C@]4(C)[C@@]3(F)[C@@H](O)C[C@@]21C` [Fluticasone propionate (Flonase, Veramyst)] was tested, and the cell viability was 86.7%.
Molecule `Nc1nc(NC2CC2)cc(-c2cccc(Cl)c2Cl)n1` has a cell viability of 60.8%.
With `CC(C)CCCC(C)C1CCC2C3=CC=C4CC(O)CCC4(C)C3CCC21C` (stereo not drawn) [7-Dehydrocholesterol] the cell viability was 94.2%.
Work on `O=C1C(c2[nH]c3ccccc3c2O)=Nc2ccccc21` [Indigo] yielded a cell viability of 90%.
`CN(CCNc1ccnc2cc(Cl)ccc12)CCNc1ccnc2cc(Cl)ccc12` gave a cell viability of 0.35%.
For `COc1ccc2cc(CCC(C)=O)ccc2c1` [Nabumetone], the cell viability was 92.4%.
Work on `COc1cc(C=O)ccc1O` [Vanillin] yielded a cell viability of 105%.
`CCC(=O)OCC(=O)[C@@]1(OC(=O)CC)[C@@H](C)C[C@H]2[C@@H]3CCC4=CC(=O)C=C[C@]4(C)[C@@]3(F)[C@@H](O)C[C@@]21C` [Betamethasone Dipropionate (Diprolene)] showed a cell viability of 113%.
Molecule `Cn1nc(C(C)(C)C)cc1C(=O)N[C@@H](Cc1cccc(Cl)c1)C(=O)NCC#N` [Cathepsin Inhibitor 1] has a cell viability of 97.8%.
`CCOC(=O)C1=C(C)NC(C)=C(C(=O)OC)C1c1cccc(Cl)c1Cl` (stereo not drawn) [Felodipine (Plendil)] gave a cell viability of 78.9%.
With `CC(C)=CCCC(C)(OC1OC(COC2OCC(O)C(O)C2O)C(O)C(O)C1O)C1CCC2(C)C1C(O)CC1C3(C)CCC(OC4OC(CO)C(O)C(O)C4O)C(C)(C)C3CCC12C` (stereo not drawn) [Gynostemma Extract] the cell viability was 110%.
Work on `CCNC(=O)[C@@H]1CCCN1C(=O)[C@H](CCCN=C(N)N)NC(=O)[C@H](CC(C)C)NC(=O)[C@@H](CC(C)C)NC(=O)[C@H](Cc1ccc(O)cc1)NC(=O)[C@H](CO)NC(=O)[C@H](Cc1c[nH]c2ccccc12)NC(=O)[C@H](Cc1cnc[nH]1)NC(=O)[C@@H]1CCC(=O)N1` [S3718 Leuprolide Acetate.cdx] yielded a cell viability of 102%.
Work on `Nc1ncnc2c1ncn2C1OC(COP(=O)(O)OP(=O)(O)O)C(O)C1O` (stereo not drawn) yielded a cell viability of 96.3%.
With `O=CO` [Formate] the cell viability was 96.7%.
In the case of `COc1cc2c(=O)c(-c3ccc(O)cc3)coc2cc1O[C@@H]1O[C@H](CO)[C@@H](O)[C@H](O)[C@H]1O` [Glycitin], the cell viability was 89.3%.
`Nc1nc(-c2nn(Cc3ccccc3F)c3ncccc23)ncc1C1CC1` was tested, and the cell viability was 83.9%.
In the case of `O=C(O)c1cc2cccc([N+](=O)[O-])c2[nH]1`, the cell viability was 111%.
Molecule `C=C1CC[C@H]2O[C@]2(C)CC[C@@H]2[C@@H]1CC2(C)C` [Caryophyllene oxide] has a cell viability of 112%.
`CC(C)c1ccc(C=O)cc1` [4-Isopropylbenzaldehyde] was tested, and the cell viability was 89.9%.
Work on `COC(=O)/C=C/C(=O)OC` [Dimethyl Fumarate] yielded a cell viability of 111%.
For `CCc1ccc(-c2nc(CSCC(=O)NCCc3ccccc3)c(C)o2)cc1`, the cell viability was 74.5%.
`CCCSc1nc(N[C@@H]2C[C@H]2c2ccc(F)c(F)c2)c2nnn([C@@H]3C[C@H](OCCO)[C@@H](O)[C@H]3O)c2n1` [Ticagrelor] gave a cell viability of 71.5%.
For `O=C(O)C(=O)O` [Oxalic acid], the cell viability was 99.2%.
`CN1C(C(=O)Nc2ccccn2)=C(O)c2sccc2S1(=O)=O` [Tenoxicam(Mobiflex)] showed a cell viability of 95.5%.
`O=C(CCNC(=O)c1ccc(OC(F)(F)F)cc1)N[C@@H]1CCCc2ccccc21` was tested, and the cell viability was 93.8%.
In the case of `NC1(C(=O)N[C@@H](CCO)c2ccc(Cl)cc2)CCN(c2ncnc3[nH]ccc23)CC1`, the cell viability was 59.8%.
Work on `COc1ccc(Oc2cc(C)c(-c3csc(NC(=O)c4ccncc4)n3)c(C)c2)cc1` yielded a cell viability of 47.8%.
